Results from the supplement of paper PMC6897291.

Assays:
U-2932 [1] = assay: growth inhibition by drug plus 177Lu-lilotomab satetraxetan (1 - RLU/untreated control) (fraction); higher = stronger inhibition; conditions: 177Lu-lilotomab satetraxetan 1 ug/ml
How it was run: (§1)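 Compound doses on the pre-printed Selleck Cambridge Cancer Compound library plates were 10/100 nM for RIVA cells and 10/1,000 nM for U-2932 cells, seeded at 3,000 cells/well. Before seeding, cells were washed after 18 h with or without a radiolabelled anti-CD37 antibody conjugate (~600 MBq/mg; 0.5 µg/ml RIVA, 1 µg/ml U-2932). Growth inhibition was derived from RealTime-Glo luminescence relative to untreated no-drug control wells. Readings were taken daily starting on day 3, each after 1 h at 37°C, and each well's RLU was divided by the mean of 48 such wells per plate and subtracted from 1.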

U-2932 [2] = assay: growth inhibition by drug alone (1 - RLU/untreated control) (fraction); higher = stronger inhibition; conditions: 177Lu-lilotomab satetraxetan 0 ug/ml
How it was run: as §1

SMILES | growth inhibition by drug plus 177Lu-lilotomab satetraxetan (U-2932 [1]; 10 nM, time (day): 3) | growth inhibition by drug plus 177Lu-lilotomab satetraxetan (U-2932 [1]; 10 nM, time (day): 4) | growth inhibition by drug plus 177Lu-lilotomab satetraxetan (U-2932 [1]; 10 nM, time (day): 5) | growth inhibition by drug plus 177Lu-lilotomab satetraxetan (U-2932 [1]; 10 nM, time (day): 6) | growth inhibition by drug plus 177Lu-lilotomab satetraxetan (U-2932 [1]; 1000 nM, time (day): 3) | growth inhibition by drug plus 177Lu-lilotomab satetraxetan (U-2932 [1]; 1000 nM, time (day): 4) | growth inhibition by drug plus 177Lu-lilotomab satetraxetan (U-2932 [1]; 1000 nM, time (day): 5) | growth inhibition by drug plus 177Lu-lilotomab satetraxetan (U-2932 [1]; 1000 nM, time (day): 6) | growth inhibition by drug alone (U-2932 [2]; 10 nM, time (day): 3) | growth inhibition by drug alone (U-2932 [2]; 10 nM, time (day): 4) | growth inhibition by drug alone (U-2932 [2]; 10 nM, time (day): 5) | growth inhibition by drug alone (U-2932 [2]; 10 nM, time (day): 6) | growth inhibition by drug alone (U-2932 [2]; 1000 nM, time (day): 3) | growth inhibition by drug alone (U-2932 [2]; 1000 nM, time (day): 4) | growth inhibition by drug alone (U-2932 [2]; 1000 nM, time (day): 5) | growth inhibition by drug alone (U-2932 [2]; 1000 nM, time (day): 6)
O=P1(N(CCCl)CCCl)NCCCO1 (stereo not drawn) [Cyclophosphamide monohydrate] | -0.0289 | -0.00591 | 0.0126 | 0.184 | -0.0442 | 0.00578 | 0.00582 | 0.0795 |  |  |  |  |  |  |  | 
CC(O)(CS(=O)(=O)c1ccc(F)cc1)C(=O)Nc1ccc(C#N)c(C(F)(F)F)c1 (stereo not drawn) [Bicalutamide (Casodex)] | 0.0109 | 0.0278 | 0.0445 | 0.0662 | -0.0729 | 0.0514 | 0.0207 | -0.0101 |  |  |  |  |  |  |  | 
CC[C@@H](C(=O)[C@@H](C)[C@@H](O)[C@H](C)[C@@H]1O[C@@H]([C@@H](CC)C(=O)O)CC[C@@H]1C)[C@H]1O[C@]2(C=C[C@@H](O)[C@]3(CC[C@@](C)([C@H]4CC[C@](O)(CC)[C@H](C)O4)O3)O2)[C@H](C)C[C@@H]1C [Salinomycin (Procoxacin)] | 0.0566 | 0.111 | 0.126 | 0.245 | 0.381 | 0.516 | 0.607 | 0.75 |  |  |  |  |  |  |  | 
CC1=C2C[C@H]3[C@@H](CC=C4C[C@@H](O)CC[C@@]43C)[C@@H]2CC[C@]12O[C@@H]1C[C@H](C)CN[C@H]1[C@H]2C [Cyclopamine] | 0.0717 | 0.0954 | 0.107 | 0.127 | -0.0532 | 0.0394 | 0.0391 | 0.0669 |  |  |  |  |  |  |  | 
CC(=O)Nc1ccc(OC[C@](C)(O)C(=O)Nc2ccc([N+](=O)[O-])c(C(F)(F)F)c2)cc1 [Andarine (GTX-007)] | 0.0713 | 0.12 | 0.151 | 0.162 | -0.0087 | 0.0374 | 0.0839 | 0.127 |  |  |  |  |  |  |  | 
N.N.[Cl][Pt][Cl] [Cisplatin] | 0.000302 | 0.0521 | 0.0625 | 0.172 | -0.00976 | 0.0376 | 0.065 | 0.206 |  |  |  |  |  |  |  | 
CCC1(c2ccc(N)cc2)CCC(=O)NC1=O (stereo not drawn) [Aminoglutethimide (Cytadren)] | -0.0302 | 0.0116 | 0.0252 | 0.0218 | -0.00688 | 0.0339 | 0.0642 | 0.126 | 0.0306 | -0.0299 | -0.152 | -0.107 | -0.0187 | -0.0577 | -0.161 | -0.122
Cn1cc(C2=C(c3cn(C4CCN(Cc5ccccn5)CC4)c4ccccc34)C(=O)NC2=O)c2ccccc21 | -0.0756 | -0.00933 | 0.0275 | 0.128 | -0.0807 | -0.0188 | 0.0211 | 0.21 | -0.0338 | -0.0583 | -0.0539 | 0.0229 | -0.144 | -0.131 | -0.13 | -0.0775
Cc1cc2c(C(C)C)c(O)c(O)c(C=O)c2c(O)c1-c1c(C)cc2c(C(C)C)c(O)c(O)c(C=O)c2c1O [Gossypol] | -0.115 | -0.0678 | -0.0445 | 0.0445 | -0.0917 | -0.0427 | -0.011 | 0.0745 |  |  |  |  |  |  |  | 
